Among all 330,000 compounds or so, about 900 (0.27%) were called active. This is one part of a sample in which actives are shown more often than they occur. Values without a mark were called inactive.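 The calls were made as follows: active = inhibition above the campaign's mean inhibition across all tested compounds plus 3 SD (cut at about 9.9% in these data); inactive = the rest.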

The assay can be described thus: bacterial viability reduction in E. coli – absorbance, OD600, counter-screen for AddAB inhibitor project, primary screen (AID 449728).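 Also: uninfected addAB+ strain grown without phage in ampicillin broth; 0% = DMSO wells and 100% = ciprofloxacin 0.95 µg/ml wells.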 Particulars: E. coli V3065 growth, 18 h, at 11.9 µM, hits give high values. A general note: A counterscreen serves to expose hits that act by an unwanted route or on another target.
In general, inhibition refers to the relative decrease from the control value, in per cent. Consider `O=C1CCC(=O)N(O)CCCCCNC(=O)CCC(=O)N(O)CCCCCNC(=O)CCC(=O)N(O)CCCCCN1`, for which the inhibition was 29.4% (active).
`COC(=O)c1ccc(COC(=O)CNC(=O)c2cccc(OC)c2)o1`: the inhibition is -0.35%.
The figure for `COc1ccc2oc(=N)c(C(=O)Nc3ccc(Br)cc3)cc2c1` is -1.46%.
Under `COc1ccc(C(=O)NCC(=O)N/N=C/c2ccc([N+](=O)[O-])o2)cc1OC` stands 5.52%; under `CC1CN(C(=S)Nc2ccccc2F)CC(C)O1` (stereo unspecified), 0.45%; under `CCn1cc(/C=C2/SC(=S)NC2=O)c(C)n1`, 0%.
The figure for `CCNC(=S)N1CCN(c2ncccn2)CC1` is 0.78%.
With `CSc1ccccc1NC(=O)C(C)N1C(=O)c2ccccc2S1(=O)=O` (stereo unspecified), the inhibition is -0.94%.
As to `CC(=O)N(O)CCCCCNC(=O)CCC(=O)N(O)CCCCCNC(=O)CCC(=O)N(O)CCCCCNC(=O)CCC(=O)O`, the inhibition was 25.5% (active).
Under `COC(=O)C1=C(C)NC2=C(C(=O)c3ccccc32)C1c1ccc(-c2ccc(C(=O)O)cc2)o1` (stereo unspecified) stands 1.44%; under `CCn1c(=O)c(C(=O)NCc2ccc3c(c2)OCO3)c(O)c2ccccc21`, 0.18%.
Under `CC(=O)Oc1ccccc1C(=O)Nc1ncc([N+](=O)[O-])s1` stands 11.2% (active).
Under `COC(=O)c1cc(N2CCNCC2)nc2ccccc12` stands 0.59%; under `CC1CCCC(NC(=O)c2cc(S(=O)(=O)N3CCCCC3)ccc2Cl)C1C` (stereo unspecified), -1.24%.
As to `Cc1nn2c3cc(N4CCOCC4)ccc3nc2c2ccccc12`, the inhibition is 0.55%.
The figure for `CCOc1ccccc1NC(=O)C12CC3CC(C1)CC(c1ccc(C)cc1)(C3)C2` is 26.6% (active).
Under `CCOc1ccccc1NC(=S)N1CCN(c2cccc(C)c2C)CC1` stands 0.08%; under `CCOC(=O)c1nnn2c1nc(N1CCN(c3ccccc3)CC1)c1ccccc12`, 1.28%; under `O=S(=O)(c1ccc(Br)cc1)n1ccc2ccccc21`, 0.82%.
Regarding `O=C(CN1CCN(c2ccccn2)CC1)NC1CCCCC1`, the inhibition was 1.09%.
As for `COc1ccc(NC(=O)CSc2nc(SC)ns2)c(OC)c1`, the inhibition was -1.11%.
The figure for `COc1cc(OC)c2c(c1)OC(=O)CC2c1cc(OC)c(OC)c(OC)c1` (stereo unspecified) is 2.5%; for `O=C(O)CSc1nccc2ccccc12` it is -0.18%.
Under `CC1(C)CC2CC(C)(CN2c2ncnc3ccc(Br)cc23)C1` (stereo unspecified) stands -0.09%; under `CS(=O)(=O)N(CC(=O)Nc1ccc(Cl)c(Cl)c1)C1CCCCC1`, 0.42%.
As for `C=CC1=C(C(=O)O)N2C(=O)[C@@H](NC(=O)/C(=N\OCC(=O)O)c3csc(N)n3)[C@H]2SC1`, the inhibition is 97.5% (active).
For the molecule `O=C(Nc1cccnc1Cl)c1cc(-c2ccccc2O)on1`, the inhibition was -1.11%.
Under `O=C(CCCN1C(=O)CCC1=O)Nc1ccc(Cl)c(C(F)(F)F)c1` stands -1.92%; under `Cc1cnc(C(=O)OCC(=O)NCCCc2ccccc2)cn1`, -0.78%.
The figure for `COc1ccc(Br)cc1/C=N/Nc1ccc(Cl)c(C(=O)O)c1` is -3.01%.
Under `CCN(CC)c1ccc(NC(=O)CN2CCN(c3ccccn3)CC2)cc1` stands 10.5% (active); under `COC(=O)N/N=C/c1ccc(-c2ccc(Cl)c(Cl)c2)o1`, 0.17%; under `O=C1CN(C(=O)COC(=O)c2cnc(Cl)c(Cl)c2)c2ccccc2N1`, 1.7%.
In the case of `O=C(Nc1ccccc1F)C1C2C=CC3(O2)C1C(=O)N(c1cccnc1)C3C(=O)NC1CCCCC1` (stereo unspecified), the inhibition is -0.09%.
Under `Cc1ccc(/C=C/C(=O)Nc2ccc([N+](=O)[O-])c(NC(=O)/C=C/c3ccc(C)o3)c2)o1` stands -5.13%; under `CC(=O)c1c(C)n([O-])c2ccccc2[n+]1=O`, 30.7% (active).
In the case of `Cc1cccc(NC(=O)c2ccc([N+](=O)[O-])o2)c1`, the inhibition is 27.2% (active).
Under `CSCCC(NS(=O)(=O)/C=C/c1ccccc1)C(=O)N1CCC(C)CC1` (stereo unspecified) stands -0.42%; under `Cc1nnc(SCC2=C(C(=O)O)N3C(=O)C(NC(=O)Cn4nc(C)c(Cl)c4C)C3SC2)s1` (stereo unspecified), 1.18%; under `CCCc1nc(SCC(=O)N2CCCC2)c2c(=O)n(C)c(=O)n(C)c2n1`, 0.51%.
Under `CC[C@H]1OC(=O)[C@H](C)[C@@H](O[C@H]2C[C@@](C)(OC)[C@@H](O)[C@H](C)O2)[C@H](C)[C@@H](O[C@@H]2O[C@H](C)C[C@H](N(C)C)[C@H]2O)[C@](C)(O)C[C@@H](C)[C@@H]2N[C@@H](COCCOC)O[C@H]([C@H]2C)[C@]1(C)O` stands 39.7% (active).
Under `Oc1cccc(/C=N/Nc2ccc(Cl)nn2)c1O` stands 19.4% (active); under `CCCn1nc(Oc2nc(NC(C)C)nc(N(C)C)n2)ccc1=O`, -1.48%.
As for `CC1CC(C)CN(CCC(=O)Nc2ccc3c(c2)CCC3)C1` (stereo unspecified), the inhibition was 1.48%.
Under `COc1cccc(OC)c1C(=O)NC(=S)NCc1ccco1` stands 1.37%.
With `COc1ccc(-c2ccc(CCC(=O)O)n2NC(=O)c2ccc(C(C)(C)C)cc2)cc1`, the inhibition was 2.02%.
The figure for `Cc1ccc(NC(=O)CN(C)C(=O)c2ccc(Br)o2)cc1` is 0.43%; for `COCCNS(=O)(=O)c1cc(Br)ccc1OC` it is -1.08%.
The figure for `CC(=O)c1c(Nc2ccccc2)sc(C(=O)c2ccccc2)c1C` is 1.73%; for `CN(C)CCCn1c(SCc2ccc(Cl)cc2)nnc1-c1ccncc1` it is -1.29%; for `CN1CCN(C(=O)c2cnn(-c3ccccc3)c2NC(=O)c2ccc([N+](=O)[O-])cc2)CC1` it is -0.94%.
Regarding `CC(C)[C@H](NC(=O)c1ccc(F)cc1)C(=O)OCC(=O)NC(=O)c1cccn1C`, the inhibition was -1.29%.
For the molecule `CCCCOc1ccc(CSC(=N)N)cc1[N+](=O)[O-]`, the inhibition is 10.1% (active).
The figure for `O=C(/C=C/c1ccccc1Cl)Nc1ccc(S(=O)(=O)Nc2ncccn2)cc1` is 0.84%; for `CCn1cc(S(=O)(=O)c2cccc(C)c2)c(=O)c2cc(F)c(N3CCN(C)CC3)cc21` it is -4.05%; for `Cc1ccc(CN2CCC(N3CCC(C(=O)NCC4CCCO4)CC3)CC2)o1` (stereo unspecified) it is -1.01%.
